In PubChem BioAssay (Tox21):
Where “and” joins values, the source holds several entries; their conditions need not be identical. Equal values may be shown once. Inconclusive results are not listed. Where a call stands in place of a potency, no number is given. Unmarked numbers belong to inactive results. Calls of active or inactive are those of the source. Calls follow the shape of the full dose curve.

Assay: qHTS assay for small molecule agonists of the p53 signaling pathway - cell viability (AID 651633); also: nearly all actives have a fitted effect of over 30% in size; also: potency is read from the fitted curve at half-maximal effect
Conditions: p53RE-bla HCT-116 viability, ATP luminescence, 16 h; series mostly up to 83.3 µM
In short: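 Viability counter-read: CellTiter-Glo luminescence (30 min, room temperature) in the same p53RE-bla plates. These plates had been exposed to compounds for 16 h at 37 C.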

SMILES | Potency
CCCCCCCCC/C=C/CC1CC(=O)OC1=O (stereo not given) | inactive
CC[C@H](C)C(=O)O[C@H]1C[C@@H](C)C=C2C=C[C@H](C)[C@H](CC[C@@H]3C[C@@H](O)CC(=O)O3)[C@H]21 | 29.8 µM (active) and 69.6 µM (active)
O=[N+]([O-])c1ccc(/C=C/c2ccc([N+](=O)[O-])cc2S(=O)(=O)O)c(S(=O)(=O)O)c1 | inactive
CC1=CC(=O)NS(=O)(=O)O1 | inactive
C=C(C)C(=O)Nc1ccc(Cl)c(Cl)c1 | inactive

Assay: qHTS assay for small molecules that induce genotoxicity in human embryonic kidney cells expressing luciferase-tagged ATAD5 - cell viability (AID 651634); also: nearly all actives have a fitted effect of over 25% in size
Conditions: HEK293T ATAD5-luc cells viability, CellTiter-Fluor, 15.5 h; series mostly up to 83.3 µM
In short: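 Viability read: CellTiter-Fluor fluorescence, 30 min at 37C. Cells: HEK293T, luciferase-tagged ATAD5. Exposure: 15.5 hr, 37C, 5% CO2, compound or DMSO vehicle.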

SMILES | Potency | activity, negative = cytotoxicity
CCCCC(CC)COC(=O)C(C#N)=C(c1ccccc1)c1ccccc1 (stereo not given) | inactive | –
O=C(Oc1ccccc1)c1ccccc1 | inactive | –
CC1CCC(C(C)C)C(O)C1 (stereo not given) | inactive | –
CCCCCCCCCCCCOCCO | inactive | –
O=C(O)[C@H](O)[C@@H](O)[C@H](O)[C@H](O)CO | inactive | –
O=C(O)CCCC[C@@H]1SC[C@@H]2NC(=O)N[C@@H]21 | inactive | –
CCc1ccc(CCOc2ccc(CC3SC(=O)NC3=O)cc2)nc1 (stereo not given) | inactive | –
COc1ccc2cc([C@H](C)C(=O)O)ccc2c1 | inactive | –
O=C(O)c1cc(C(=O)O)cc(S(=O)(=O)O)c1 | inactive | –
Cc1ccc2oc(=O)ccc2c1 | inactive | –
Cc1occc(=O)c1O | inactive | –
CCN(CC)c1ccc(C(=O)c2ccccc2C(=O)O)c(O)c1 | inactive | –
CC(c1cc2ccccc2s1)N(O)C(N)=O (stereo not given) | inactive | –
CC(C)c1ccc(S(=O)(=O)O)cc1 | inactive | –
O=C(O)c1ccccc1C(c1ccc(O)cc1)c1ccc(O)cc1 | inactive | –
OCc1cccnc1 | inactive | –
COS(C)(=O)=O | inactive | –
CCCCCC/C(C=O)=C\c1ccccc1 | inactive | –

SMILES | Potency | activity, negative = cytotoxicity
CCCCCC1=CCCC1=O | inactive | –
CCCCCOC(C)=O | inactive | –
C#C[C@]1(O)CC[C@H]2[C@@H]3CCC4=CC(=O)CC[C@@H]4[C@H]3CC[C@@]21C | inactive | –
COc1ccc(NC(C)=O)cc1N | inactive | –
OC[C@H]1O[C@@](CO)(O[C@H]2O[C@H](CO)[C@@H](O)[C@H](O)[C@H]2O)[C@@H](O)[C@@H]1O | inactive | –
Cc1cccnc1 | inactive | –
CC1=CCC2CC1C2(C)C (stereo not given) | inactive | –
O=C(O)CCCCCCCCCCC(=O)O | inactive | –
CCN(CC)CCCC(C)Nc1ccnc2cc(Cl)ccc12 (stereo not given) | – | -6.84% [at 8.08 µM]
CC(=O)Nc1ccccc1 | inactive | –
CC(=O)CC(=O)Nc1ccccc1 | inactive | –
OCC(CO)(CBr)CBr | inactive | –
CCCCCCCCC/C=C/CC1CC(=O)OC1=O (stereo not given) | inactive | –
CC[C@H](C)C(=O)O[C@H]1C[C@@H](C)C=C2C=C[C@H](C)[C@H](CC[C@@H]3C[C@@H](O)CC(=O)O3)[C@H]21 | inactive | –
O=[N+]([O-])c1ccc(/C=C/c2ccc([N+](=O)[O-])cc2S(=O)(=O)O)c(S(=O)(=O)O)c1 | inactive | –
CC1=CC(=O)NS(=O)(=O)O1 | inactive | –
C=C(C)C(=O)Nc1ccc(Cl)c(Cl)c1 | inactive | –
